Experimental data taken from PubChem BioAssay (NCI).
About 83,000 compounds went through this panel and 20% of them were active in at least one assay; those are over-represented in the sample as a whole.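 Results are percent growth after 48 hours of single-concentration exposure. 100 means growth as in untreated cells, lower positive values show inhibition; negative values down to -100 show cell death.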 A number with no mark means an inactive call. Active and inactive are the calls of the source. How the source made its calls: active means growth percent below 10; inactive means the rest.

tested on: HT29 colon; assay: NCI-60 one-dose screen, 48 h (100 = growth as untreated, 0 = no growth, -100 = all killed); details: 10 µM

Row | SMILES | growth
1 | Cc1c(O)cnc2nn(-c3ccccc3)c(=N)n12 | 96.3%
2 | CC[N+](C)(CC)CCO | 103%
3 | COc1cc(CCN=Cc2ccccc2O)c([N+](=O)[O-])cc1OC | 101%
4 | O=[N+]([O-])c1ccc(CO)cc1 | 108%
5 | O=C(Nc1ccccc1C(=O)NCC1CC1)c1cccs1 | 105%
6 | COc1cc(CN)ccc1O | 91.8%
7 | O=[N+]([O-])c1ccccc1S(=O)c1ccccc1[N+](=O)[O-] | 107%
8 | CC(C(=O)O)(C1CCCCC1)C1(O)CCCCC1 (stereo not given) | 101%
9 | COc1cc(/C=C/C(=O)c2ccccc2)cc(OC)c1OC | 19.1%
10 | O=C1OC(c2ccc(F)cc2)CC1CN1CCOCC1 (stereo not given) | 90.3%
11 | OC1OC(COC(c2ccccc2)(c2ccccc2)c2ccccc2)C(O)C(O)C1O (stereo not given) | 110%
12 | CC(C)(N)COS(=O)(=O)O | 113%
13 | C=CCCCCCCCCCOC(C)=O | 103%
14 | O=C(NCc1ccco1)Nc1c(Cl)cc(Cl)cc1Cl | 94.3%
15 | CCOC(=O)C1=C(Nc2ccc(Br)cc2)C(=O)N(CC)C1 | 103%
16 | CN(C)c1ccc(C(c2ccc(O)cc2)c2ccc(N(C)C)cc2)cc1 | 86.2%

Row | SMILES | growth
17 | S=C1NCc2cncnc2N1 | 104%
18 | C/C(=N\NC(=O)c1ccccc1N)c1ccccc1O | 37%
19 | CC(C)(C)n1nc(C2CC2)c(Br)c1NC(=O)c1ccccc1F | 103%
20 | O=C(O)CCC(NC(=O)OCc1ccccc1)C(=O)O (stereo not given) | 105%
21 | Nc1ccccc1SC(CC(=O)c1ccccc1)c1c(Cl)cccc1Cl (stereo not given) | 42.5%
22 | O=C(O)CSCSCC(=O)O | 107%
23 | NC(CSC(c1ccccc1)(c1ccccc1)c1ccccc1)C(=O)O (stereo not given) | 14%
24 | CCCC[P+](c1ccccc1)(c1ccccc1)c1ccccc1 | 40.9%
25 | CC(CN1CCCCC1)NC(=O)c1scnc1-c1ccccc1 (stereo not given) | 94.2%
26 | COc1ccc(C(=O)C(Br)C(Br)C(=O)O)cc1 (stereo not given) | 117%
27 | CCOC(=O)c1coc(C(=O)OCC)c1C(=O)OCC | 124%
28 | O=C(OCC(O)C1OC(c2ccccc2)OC(COC(=O)c2ccccc2)C1O)c1ccccc1 (stereo not given) | 103%
29 | COc1ccc(/C(C#N)=C2C=C/C(=N/O)c3ccccc3\2)cc1 | -13.3% (active)
30 | Nc1ccc(N)c([N+](=O)[O-])c1 | 121%
31 | Cc1ccccc1C1N=C2Oc3ccccc3C=C2C(=O)N1 (stereo not given) | 49.7%
32 | Cc1cc(/C=C/c2ccc3cc(N(C)C)ccc3[n+]2C)c(C)n1-c1ccccc1 | 4.1% (active)

tested on: SNB-75 CNS; assay: as above; details: 10 µM

Row | SMILES | growth
33 | Cc1c(O)cnc2nn(-c3ccccc3)c(=N)n12 | 76.4%
34 | CC[N+](C)(CC)CCO | 108%
35 | CCOC(=O)C/C(C)=N\O | 118%
36 | COc1cc(CCN=Cc2ccccc2O)c([N+](=O)[O-])cc1OC | 96.6%
37 | O=[N+]([O-])c1ccc(CO)cc1 | 108%
38 | O=C(Nc1ccccc1C(=O)NCC1CC1)c1cccs1 | 70.3%
39 | COc1cc(CN)ccc1O | 88.8%
40 | N#CC(=Nc1cccc(F)c1)C1=C(O)c2ccccc2C1=O | 54.3%
41 | O=[N+]([O-])c1ccccc1S(=O)c1ccccc1[N+](=O)[O-] | 83.1%
42 | CC(=O)OCC1CCCO1 (stereo not given) | 96.1%
43 | CC(C(=O)O)(C1CCCCC1)C1(O)CCCCC1 (stereo not given) | 85.2%
44 | COc1cc(/C=C/C(=O)c2ccccc2)cc(OC)c1OC | 71.2%
45 | O=C1OC(c2ccc(F)cc2)CC1CN1CCOCC1 (stereo not given) | 89.1%
46 | OC1OC(COC(c2ccccc2)(c2ccccc2)c2ccccc2)C(O)C(O)C1O (stereo not given) | 72%
47 | O=C(NCCNC(=O)c1ccc(Cl)cc1Cl)c1ccc(Cl)cc1Cl | 102%
48 | CC(C)(N)COS(=O)(=O)O | 91.5%
49 | C=CCCCCCCCCCOC(C)=O | 101%
50 | O=C(NCc1ccco1)Nc1c(Cl)cc(Cl)cc1Cl | 89.1%
51 | CCOC(=O)C1=C(Nc2ccc(Br)cc2)C(=O)N(CC)C1 | 94.7%

Row | SMILES | growth
52 | CN(C)c1ccc(C(c2ccc(O)cc2)c2ccc(N(C)C)cc2)cc1 | 87.3%
53 | S=C1NCc2cncnc2N1 | 86.6%
54 | C/C(=N\NC(=O)c1ccccc1N)c1ccccc1O | 83%
55 | CC(C)(C)n1nc(C2CC2)c(Br)c1NC(=O)c1ccccc1F | 78.4%
56 | O=C(O)CCC(NC(=O)OCc1ccccc1)C(=O)O (stereo not given) | 99.5%
57 | Nc1ccccc1SC(CC(=O)c1ccccc1)c1c(Cl)cccc1Cl (stereo not given) | 70.6%
58 | O=C(O)CSCSCC(=O)O | 77.2%
59 | NC(CSC(c1ccccc1)(c1ccccc1)c1ccccc1)C(=O)O (stereo not given) | 64.9%
60 | CCCCC1C(=O)N(c2ccccc2)N(c2ccccc2)C1=O | 117%
61 | CCCC[P+](c1ccccc1)(c1ccccc1)c1ccccc1 | 53.5%
62 | CC(CN1CCCCC1)NC(=O)c1scnc1-c1ccccc1 (stereo not given) | 86.1%
63 | COc1ccc(C(=O)C(Br)C(Br)C(=O)O)cc1 (stereo not given) | 87.4%
64 | CCOC(=O)c1coc(C(=O)OCC)c1C(=O)OCC | 92.3%
65 | O=C(OCC(O)C1OC(c2ccccc2)OC(COC(=O)c2ccccc2)C1O)c1ccccc1 (stereo not given) | 77.4%
66 | COc1ccc(/C(C#N)=C2C=C/C(=N/O)c3ccccc3\2)cc1 | 23.4%
67 | Nc1ccc(N)c([N+](=O)[O-])c1 | 102%
68 | Cc1ccccc1C1N=C2Oc3ccccc3C=C2C(=O)N1 (stereo not given) | 21%
69 | O=C(Nc1ccccc1)OCCc1ccccc1 | 80.3%
70 | Cc1cc(/C=C/c2ccc3cc(N(C)C)ccc3[n+]2C)c(C)n1-c1ccccc1 | -1.13% (active)
